In PubChem BioAssay AID796 (Columbia University Molecular Screening Center, 2007):
In all, about 94,000 compounds went through this assay and about 410 (0.44%) were called active.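 Rule for the calls: active = inhibition above about 30% together with a positive call from visual inspection of the well image (limit read from the data); inconclusive = inhibition above a set limit but visual check negative; inactive = inhibition not above a set limit, visual check negative.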 The sample as a whole holds a higher share of actives than the screen did.

Test: inhibitors of IL-1B driven NFkB p65 nuclear import, primary screen, imaging, HUVEC, IL-1B stimulus, high-content imaging (AID 796);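 note: nuclear over cytoplasmic p65 intensity ratio measured by imaging; 0% = IL-1B stimulated DMSO wells and 100% = unstimulated DMSO wells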
Conditions: HUVEC IL-1B NFkB p65 nuclear translocation imaging; at 2 µM; stronger effect = higher value

Row | Compound | inhibition
1 | CCN(CC)C(=O)CSc1nc2ccccc2o1 | -3.4% (inactive)
2 | COC(=O)Nc1c(C)n(C)n(-c2ccccc2)c1=O | -18.8% (inactive)
3 | C=CCn1c(COc2ccccc2C)nnc1SCC(=O)O | -19.2% (inactive)
4 | CCOc1ccccc1NC(=O)C1CCN(S(=O)(=O)c2c(C)nn(C)c2C)CC1 | 13.5% (inactive)
5 | O=S(=O)(c1cnccc1N1CCN(/N=C/c2ccc(Br)cc2)CC1)N1CCCCC1 | -15.8% (inactive)
6 | O=C(Oc1ccccc1C(=S)N1CCCCC1)c1cc([N+](=O)[O-])cc([N+](=O)[O-])c1 | -5.6% (inactive)
7 | CC1(C)CC(=O)C=C(NCCCNC2CCCCC2)C1 | 0% (inactive)
8 | CSc1ccccc1-c1nnc(-c2ccc(Cl)cc2)o1 | -15.4% (inactive)
9 | Cc1cc(C)c2nc(NC(=O)c3ccc4c(c3)OCO4)sc2c1 | 9% (inactive)
10 | O=S(=O)(c1cccc2nonc12)N1CCN(c2cccc(Cl)c2)CC1 | -0.1% (inactive)
11 | CCCc1ccc(-c2c(C)sc(NC(=O)c3ccnn3C)c2C#N)cc1 | 3.3% (inactive)
12 | CC(C)(CNC(=O)c1cc(=O)[nH]c2ccccc12)N1CCOCC1 | 31% (active)
13 | COc1cc(OC)cc(C(=O)NC2CCN(C(=O)N3c4ccccc4Sc4ccccc43)CC2)c1 | -1.1% (inactive)
14 | Cc1ccccc1N1CCN(CCCOc2ccc3c(C)cc(=O)oc3c2)CC1 | -2.5% (inactive)
15 | COC(=O)c1c(-c2cccs2)csc1NC(=O)CSc1ncnc2sc(C)c(C)c12 | -10.3% (inactive)
16 | COc1ccc(S(=O)(=O)N2CCOCC2)c(C)c1C | -1.9% (inactive)
17 | COc1ccccc1NC(=O)c1ccc(C)s1 | -3.2% (inactive)
18 | Cc1ccc(C(=O)c2c(NC(=O)c3ccncc3)sc3c2CCCC3)cc1 | 2.2% (inactive)
19 | O=C(Nc1ncc2c(n1)-c1ccccc1OC2)c1ccc(Cl)cc1 | 3.3% (inactive)
20 | CC(N)C12CC3CC(CC(O)(C3)C1)C2 (centres undefined) | -22.4% (inactive)
21 | COc1ccc(C(=O)c2c(C)oc3cc([N+](=O)[O-])c(O)c([N+](=O)[O-])c23)cc1 | -48.7% (inactive)
22 | CCCOC(=O)Nc1sc2c(c1C(=O)OCC)CCC2 | 4.6% (inactive)
23 | CC(CC(=O)Nc1cc(C(F)(F)F)ccc1Cl)c1ccccc1 (centres undefined) | -2.6% (inactive)
24 | CCC(C)NC(=O)C1CCCN(C(=O)NC2CCCCC2)C1 (centres undefined) | -6.5% (inactive)
25 | O=C1c2ccccc2C(=O)N1CCC(c1ccccc1)c1ccco1 (centres undefined) | -2.1% (inactive)
26 | COc1ccc(C(F)(F)F)cc1N/C=C\c1nnnn1-c1ccc(C)cc1 | 7.9% (inactive)
27 | COc1ccccc1NC(=O)/C=C/C(N)=O | 43.6% (active)
28 | COc1ccccc1C1C2=C(COC2=O)Nc2cc3c(cc21)OCO3 (centres undefined) | 39.9% (active)
29 | CC(C)CNS(=O)(=O)c1ccc(OCC(=O)Nc2ccc3c(c2)OCO3)c(Cl)c1 | -10.8% (inactive)
